Source: PubChem BioAssay
Shown are actives, neighbours in structure and some others; about 4.2% of the full set was active somewhere.
hcDAF12 agonist: H. contortus DAF-12 activation, primary screen; 1.4% of 370,000 active; AID 652067; activation, % at 6.8 µM; HEK293 hcDAF-12 lit1-tk-luc reporter, luminescence; 0% DMSO, 100% Δ7-dafachronic acid;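 active = activation above the mean of all tested compounds plus 3 SD, cut at about 5.5% in these data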;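 note: 100% = response to 3 µM Δ7-dafachronic acid high control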
Wnt act: Wnt/beta-catenin pathway activation | Wnt/beta-catenin reporter cell assay, activator, plate reader | activation, % at 9.35 µM | 1.2% of 300,000 active; in the data active = activation above about 30%, passing the limit was not always enough;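 note: 0% = neutral control wells and 100% = positive control wells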
hgDAF12 agonist: agonists of H. glycines DAF-12 nuclear receptor. HEK293 GAL4-hgDAF12 UAS-luciferase reporter, agonist luminescence; normalized to butyrate control. activation, % at 6.8 µM. 1.8% of 370,000 active;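 active = activation above a cutoff set at the mean of all screened compounds plus 3 SD, cut at about 10% in these data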;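 note: 0% = DMSO wells and 100% = sodium butyrate wells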
esBAF inh: blocks esBAF chromatin remodeling in mouse ES cells. Bmi1-luciferase knock-in reporter, 24 h; 100% = twice the neutral-well signal. reporter increase, % at 12.5 µM. 2% of 350,000 active. AID 602393; in the data active = activation above about 40%;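 note: 0% = median of the plate's neutral control wells and 100% = double that signal; a rise in the Bmi1 reporter signal indicates esBAF inhibition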
DAX1 StAR inh: inhibitors of DAX1 repression of SF-1 activated StAR promoter. 1.1% of 370,000 active. HEK293T StAR-luciferase reporter, SF-1/DAX-1 repression relief. inhibition, % at 6.8 µM;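 active = inhibition above the mean over all tested compounds plus 3 SD, cut at about 3.6% in these data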;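 note: 0% = DAX-1 cells with DMSO and 100% = cells lacking DAX-1 with DMSO; higher inhibition means more luminescence from relief of DAX-1 repression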
ssDAF12 agonist: S. stercoralis DAF-12 activation, primary screen | HEK293 ssDAF-12/GRIP1 lit1-tk-luc reporter, luminescence; % of 3 µM dafachronic acid response | activation, % at 6.8 µM | 1% of 370,000 active | AID 652126;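 active = activation above the mean over all tested compounds plus 3 SD, cut at about 0.9% in these data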;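 note: 0% = DMSO-only wells and 100% = 3 µM delta7-dafachronic acid wells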
* = called active by the depositor; x = no result given; ! = not active in a repeat.

SMILES	hcDAF12 agonist	Wnt act	hgDAF12 agonist	esBAF inh	DAX1 StAR inh	ssDAF12 agonist
Cc1ccc(NC(=O)OCc2cc(-c3ccccc3)on2)cc1	0	4	1	x	0	-1
C[C@@H]1CN([C@@H](C)CO)S(=O)(=O)c2ccc(-c3cncnc3)cc2O[C@H]1CN(C)CC1CC1	x	x	x	-9	x	x
O=C(O)c1ccc(N/N=C/c2cc3c(cc2[N+](=O)[O-])OCO3)cc1	-3	-2	0	67*	-1	-1
O=C(CCl)N1c2ccccc2Oc2ccc3ccccc3c21	1	8	1	50*	-4	-1
COc1ccc(CCNC(=O)C/C(C)=N/NC(=O)c2ccc(Cl)cc2Cl)cc1OC	-1	-4	0	2	0	-1
N#CCc1nc(CSc2nc3ccccc3o2)cs1	-1	-3	8	102*	1	0
COc1ccc(CC2=C(O)c3ccccc3C(=O)C2=O)cc1	0	0	0	-8	1	-1
COc1ccc(-c2cnc3cccnn23)cn1	1	0	1	11	2	-1
O=C(C[n+]1cccc2ccccc21)c1ccc([N+](=O)[O-])cc1	4	0	-1	2	-1	1.3*
COC(=O)c1c[nH]n2c(=O)cc(C)nc12	-2	0	-1	-6	-1	-2
Cc1ccc(OCc2cc(C(=O)N(C)Cc3cnn(C)c3)no2)cc1C	0	-1	5	46*	1	-1
COc1ccc(NC(=O)Nc2ccc3c(c2)C(=O)N([C@@H](C)CO)C[C@@H](C)[C@@H](CN(C)S(=O)(=O)c2ccc(C)cc2)O3)cc1	x	x	x	-6	x	x
COc1ccc(S(=O)(=O)N2C[C@H](O)COC[C@H]3O[C@H](CC(=O)N(C)C)CC[C@@H]32)cc1	x	x	x	-3	x	x
COc1ccc2cc(-c3csc(-c4cccnc4)n3)ccc2c1	1	x	3	59*	1	-1
C[C@H]1CN([C@@H](C)CO)C(=O)c2cc(NS(=O)(=O)c3ccc(F)cc3)ccc2O[C@@H]1CN(C)C	x	x	x	-2	x	x
COc1cc(OC)c(NC(=O)c2cccc(F)c2)cc1Cl	5	0	-2	x	0	1.2*
Cn1nccc1-c1ccc(C(=O)NCc2ccc(Cl)cc2)c2occc12	x	x	x	80*	x	x
O=C1CCC[C@@H]2[C@H](Cc3ccccc3)[C@@H](O)C[C@@H]3CCN1[C@@H]32	-1	-1	-1	-2	0	-1
COc1ccc(Br)cc1/C=N/Nc1cccc(C(=O)O)c1	1	0	0	x	1	0
CCOc1cc(C(=S)N2CCOCC2)ccc1OC(=O)/C=C/c1ccc(OC)c(OC)c1	-1	-2	11*	1	0	-2
O=C(C1CC12CCCC2)N1CCC(CO)(Cc2ccccc2Cl)CC1 (stereo unspecified)	-1	56*	-1	x	0	-2
CCC(=O)N[C@H]1CC[C@@H](CC(=O)OC)O[C@@H]1CO	x	x	x	-2	x	x
CCOC(=O)C1(Cc2cccc(Cl)c2)CCCN(C(=O)c2cc(C)[nH]n2)C1 (stereo unspecified)	-1	-1	-3	0	0	0
COC(=O)c1sccc1NC(=O)Nc1cccc(C)c1	3	12	6	95*	0	-1
CC(C)(OC(=O)c1cccs1)c1cc2ccccc2c(=O)o1	-2	-3	1	0	0	-1
SMILES	hcDAF12 agonist	Wnt act	hgDAF12 agonist	esBAF inh	DAX1 StAR inh	ssDAF12 agonist
Cc1ccc(C2C(C(=O)c3cccs3)=C(O)C(=O)N2c2ccc(S(N)(=O)=O)cc2)cc1 (stereo unspecified)	2	-1	4	x	0	-1
S=c1nc(NCCc2ccccc2Cl)c2ccccc2[nH]1	-1	26	2	41*	0	0
CCOC(=O)c1sc(Nc2nc3c(OC)cccc3s2)nc1C	2	x	0	67*	0	1
COc1ccccc1NC(=O)Nc1ccc2c(c1)OC[C@@H](C)N(Cc1ccccc1Cl)C[C@@H](C)[C@H](OC)CN(C)C2=O	x	x	x	11	x	x
Cc1noc(C)c1S(=O)(=O)Nc1cccc2c1O[C@H](CN(C)C(=O)Nc1ccc3c(c1)OCO3)[C@H](C)CN([C@H](C)CO)C2=O	x	x	x	1	x	x
COc1ccccc1OCCNC(=O)c1ccc(Br)cc1	1	13	5	56*	2	-1
O=C(CN1CCc2ccccc21)NC(=O)NCc1ccco1	3	-2	1	-7	0	1.0*
O=[N+]([O-])c1cc(-c2cnc3ccccc3n2)ccc1Oc1ccc(Br)cc1	5	x	9	44*	1	0
CN(c1ccc(C(=O)NCCc2ccccc2)cc1)S(C)(=O)=O	5	x	9	-22	4.4*	0
CC(=O)NCCc1cc2ccc(C)c(C)c2[nH]c1=O	0	-2	-3	1	1	-1
O=C(NC1=NCCS1)c1ccc(C(F)(F)F)cc1	1	7	6	53*	1	-1
Fc1ccc(COc2ccccc2C(=S)N2CCCC2)cc1	-1	x	2	x	0	-1
COC(=O)N/N=C\c1ccccc1OC/C=C/c1ccccc1	3	2	3	49*	-1	0
O=C1OC(c2ccccc2)=N/C1=C\N1CCCCC1	1	-1	8	85*	1	-1
CC(C)OCCCNC(=O)c1cc2c(=O)n(C)c3ccccc3c2n1C	-2	2	2	-1	-1	-1
O=C1CC(/C=C/c2ccccn2)=Nc2ccccc2N1	0	-5	-1	x	0	-1
COc1ccc(NC(=O)N(C)C[C@@H]2Oc3ccc(NC(=O)C4CC4)cc3CC(=O)N([C@@H](C)CO)C[C@H]2C)cc1	x	x	x	-1	x	x
CCOc1ccc(NC(=O)CN(c2ccc(OC)cc2)S(C)(=O)=O)cc1	2	x	5	67*	2	-1
Cc1cc(C)c(C#N)c(N2CCN(c3ccccc3)CC2)n1	-2	4	0	-1	0	-2
Cc1nc(SCc2ccc(OCCC(C)C)cc2)n[nH]1	-1	16	2	45*	1	-2
C[C@H](NC(=O)C[C@@H]1C=C[C@@H](NC(=O)C2CCOCC2)[C@@H](CO)O1)c1ccccc1	x	x	x	1	x	x
Cc1ccc(/C=N/NC(=O)c2ccco2)cc1	3	39*	12*	x	2	-1
C[C@H]1CN([C@@H](C)CO)C(=O)c2ccccc2-c2ccccc2CO[C@@H]1CN(C)C(=O)NC1CCCCC1	x	x	x	-2	x	x
O=C(O)CCc1ccc(-c2cccs2)o1	x	x	x	-5	x	x
O=C(C=Cc1ccco1)c1ccc2ccccc2c1	-1	61*	6	x	3	-1
